Among the data in PMC11006913 are binding signal values, retold here.

PRRX1 (Homo sapiens, UniProt P54821 80-166), sequence (P54821 80-166): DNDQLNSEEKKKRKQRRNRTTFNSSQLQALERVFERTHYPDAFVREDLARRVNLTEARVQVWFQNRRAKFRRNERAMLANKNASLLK

In one assay the target is PRRX1 (Homo sapiens, UniProt P54821 80-166, F113S). Put plainly: PBM; 200 nM protein, PBS. The conditions noted are these: dsDNA, one strand shown.
PRRX1 (Homo sapiens, UniProt P54821 80-166, F113S), sequence (P54821 80-166 F113S): as the sequence (P54821 80-166) above, with F34S counted along it
As for GGCCCTAC, the binding signal was 9.21 upbm affinity estimate (log intensity, higher = more binding, comparable within an allelic series).

With AGATATTA, the binding signal is 10.4 upbm affinity estimate (log intensity, higher = more binding, comparable within an allelic series).

In the case of GAATTATC, the binding signal was 10.5 upbm affinity estimate (log intensity, higher = more binding, comparable within an allelic series).

For AATATGCC, the binding signal was 9.8 upbm affinity estimate (log intensity, higher = more binding, comparable within an allelic series).

With AGCCTTTC, the binding signal was 9.3 upbm affinity estimate (log intensity, higher = more binding, comparable within an allelic series).

GCGTGCCA: the binding signal is 9.08 upbm affinity estimate (log intensity, higher = more binding, comparable within an allelic series).

Regarding CAATTCCC, the binding signal is 9.81 upbm affinity estimate (log intensity, higher = more binding, comparable within an allelic series).

For the sequence TAAACTCA, the binding signal is 10.1 upbm affinity estimate (log intensity, higher = more binding, comparable within an allelic series).

In the case of CTGATGAA, the binding signal was 10 upbm affinity estimate (log intensity, higher = more binding, comparable within an allelic series).

As to CGACGTTA, the binding signal was 9.76 upbm affinity estimate (log intensity, higher = more binding, comparable within an allelic series).

With CGCTCCAC, the binding signal is 9.44 upbm affinity estimate (log intensity, higher = more binding, comparable within an allelic series).

Turning to CGCGGGAC, the binding signal was 9.43 upbm affinity estimate (log intensity, higher = more binding, comparable within an allelic series).

As for AGGTCTTG, the binding signal was 9.4 upbm affinity estimate (log intensity, higher = more binding, comparable within an allelic series).

For the sequence GCTCTTCC, the binding signal is 9.47 upbm affinity estimate (log intensity, higher = more binding, comparable within an allelic series).

On to AATCATCC, for which the binding signal is 10.3 upbm affinity estimate (log intensity, higher = more binding, comparable within an allelic series).

For the sequence GACTCTAA, the binding signal is 10.1 upbm affinity estimate (log intensity, higher = more binding, comparable within an allelic series).

On to CCTGGAAC, for which the binding signal was 9.61 upbm affinity estimate (log intensity, higher = more binding, comparable within an allelic series).

For CCAAGACG, the binding signal was 9.45 upbm affinity estimate (log intensity, higher = more binding, comparable within an allelic series).

With GCGGTTCC, the binding signal was 9.66 upbm affinity estimate (log intensity, higher = more binding, comparable within an allelic series).

CCAGAGTC: the binding signal was 9.5 upbm affinity estimate (log intensity, higher = more binding, comparable within an allelic series).

Regarding GGACAACC, the binding signal is 9.36 upbm affinity estimate (log intensity, higher = more binding, comparable within an allelic series).

As for AGGTTTAA, the binding signal was 10.1 upbm affinity estimate (log intensity, higher = more binding, comparable within an allelic series).

Turning to GAGGCTGC, the binding signal is 9.31 upbm affinity estimate (log intensity, higher = more binding, comparable within an allelic series).

On to AGCACCCT, for which the binding signal is 9.32 upbm affinity estimate (log intensity, higher = more binding, comparable within an allelic series).

Consider CAGAGAGC, for which the binding signal is 9.56 upbm affinity estimate (log intensity, higher = more binding, comparable within an allelic series).

With GCGCCAGA, the binding signal was 9.32 upbm affinity estimate (log intensity, higher = more binding, comparable within an allelic series).

On to CCCAGGGA, for which the binding signal is 9.4 upbm affinity estimate (log intensity, higher = more binding, comparable within an allelic series).

With ATCATCAC, the binding signal was 10.1 upbm affinity estimate (log intensity, higher = more binding, comparable within an allelic series).

For GCACGTCC, the binding signal was 9.49 upbm affinity estimate (log intensity, higher = more binding, comparable within an allelic series).

As to AATAGGGT, the binding signal is 10.2 upbm affinity estimate (log intensity, higher = more binding, comparable within an allelic series).

Regarding ACGCGCGG, the binding signal was 9.42 upbm affinity estimate (log intensity, higher = more binding, comparable within an allelic series).

On to TCGTAACA, for which the binding signal was 10.2 upbm affinity estimate (log intensity, higher = more binding, comparable within an allelic series).

CCAAGCTC: the binding signal is 9.29 upbm affinity estimate (log intensity, higher = more binding, comparable within an allelic series).

For the sequence AACCAATT, the binding signal is 10.4 upbm affinity estimate (log intensity, higher = more binding, comparable within an allelic series).

CAGAACCC: the binding signal is 9.51 upbm affinity estimate (log intensity, higher = more binding, comparable within an allelic series).

As to GACGTTGC, the binding signal was 9.46 upbm affinity estimate (log intensity, higher = more binding, comparable within an allelic series).

Take GAAAGACC: the binding signal is 9.56 upbm affinity estimate (log intensity, higher = more binding, comparable within an allelic series).

Take CGACGGAA: the binding signal was 9.54 upbm affinity estimate (log intensity, higher = more binding, comparable within an allelic series).

Regarding GAACAGCC, the binding signal is 9.48 upbm affinity estimate (log intensity, higher = more binding, comparable within an allelic series).

The next assay has as its target PRRX1 (Homo sapiens, UniProt P54821 80-166). Put plainly: PBM; 200 nM protein, PBS. Particulars: dsDNA, one strand shown.
In the case of GGCCCTAC, the binding signal was 9.08 upbm affinity estimate (log intensity, higher = more binding, comparable within an allelic series).

Consider AGATATTA, for which the binding signal is 12.2 upbm affinity estimate (log intensity, higher = more binding, comparable within an allelic series).

Regarding GAATTATC, the binding signal was 12.9 upbm affinity estimate (log intensity, higher = more binding, comparable within an allelic series).

Regarding AATATGCC, the binding signal was 11.1 upbm affinity estimate (log intensity, higher = more binding, comparable within an allelic series).

On to AGCCTTTC, for which the binding signal is 8.88 upbm affinity estimate (log intensity, higher = more binding, comparable within an allelic series).

Turning to GCGTGCCA, the binding signal is 9.45 upbm affinity estimate (log intensity, higher = more binding, comparable within an allelic series).

With CAATTCCC, the binding signal was 11.3 upbm affinity estimate (log intensity, higher = more binding, comparable within an allelic series).

For TAAACTCA, the binding signal was 11.1 upbm affinity estimate (log intensity, higher = more binding, comparable within an allelic series).

As to CTGATGAA, the binding signal was 11.2 upbm affinity estimate (log intensity, higher = more binding, comparable within an allelic series).

CGACGTTA: the binding signal was 11.1 upbm affinity estimate (log intensity, higher = more binding, comparable within an allelic series).

On to CGCTCCAC, for which the binding signal is 9.3 upbm affinity estimate (log intensity, higher = more binding, comparable within an allelic series).

As to CGCGGGAC, the binding signal is 9.4 upbm affinity estimate (log intensity, higher = more binding, comparable within an allelic series).

Regarding AGGTCTTG, the binding signal was 9.41 upbm affinity estimate (log intensity, higher = more binding, comparable within an allelic series).

With GCTCTTCC, the binding signal was 9.1 upbm affinity estimate (log intensity, higher = more binding, comparable within an allelic series).

Take AATCATCC: the binding signal is 12.1 upbm affinity estimate (log intensity, higher = more binding, comparable within an allelic series).

In the case of GACTCTAA, the binding signal was 11.1 upbm affinity estimate (log intensity, higher = more binding, comparable within an allelic series).

With CCTGGAAC, the binding signal is 9.32 upbm affinity estimate (log intensity, higher = more binding, comparable within an allelic series).

On to CCAAGACG, for which the binding signal is 9.18 upbm affinity estimate (log intensity, higher = more binding, comparable within an allelic series).

Turning to GCGGTTCC, the binding signal is 9.31 upbm affinity estimate (log intensity, higher = more binding, comparable within an allelic series).

On to CCAGAGTC, for which the binding signal was 9.46 upbm affinity estimate (log intensity, higher = more binding, comparable within an allelic series).

For the sequence GGACAACC, the binding signal was 9.23 upbm affinity estimate (log intensity, higher = more binding, comparable within an allelic series).

As for AGGTTTAA, the binding signal was 11.4 upbm affinity estimate (log intensity, higher = more binding, comparable within an allelic series).

GAGGCTGC: the binding signal is 9.36 upbm affinity estimate (log intensity, higher = more binding, comparable within an allelic series).

With AGCACCCT, the binding signal is 9.38 upbm affinity estimate (log intensity, higher = more binding, comparable within an allelic series).

CAGAGAGC: the binding signal is 9.55 upbm affinity estimate (log intensity, higher = more binding, comparable within an allelic series).

Consider GCGCCAGA, for which the binding signal was 9.56 upbm affinity estimate (log intensity, higher = more binding, comparable within an allelic series).

As to CCCAGGGA, the binding signal is 9.28 upbm affinity estimate (log intensity, higher = more binding, comparable within an allelic series).

Consider ATCATCAC, for which the binding signal was 11.5 upbm affinity estimate (log intensity, higher = more binding, comparable within an allelic series).

In the case of GCACGTCC, the binding signal was 9.27 upbm affinity estimate (log intensity, higher = more binding, comparable within an allelic series).

On to AATAGGGT, for which the binding signal is 11.5 upbm affinity estimate (log intensity, higher = more binding, comparable within an allelic series).

For the sequence ACGCGCGG, the binding signal was 9.29 upbm affinity estimate (log intensity, higher = more binding, comparable within an allelic series).

For the sequence TCGTAACA, the binding signal was 11.3 upbm affinity estimate (log intensity, higher = more binding, comparable within an allelic series).

For the sequence CCAAGCTC, the binding signal was 9.43 upbm affinity estimate (log intensity, higher = more binding, comparable within an allelic series).

As for AACCAATT, the binding signal was 12.6 upbm affinity estimate (log intensity, higher = more binding, comparable within an allelic series).

Consider CAGAACCC, for which the binding signal was 9.39 upbm affinity estimate (log intensity, higher = more binding, comparable within an allelic series).

For GACGTTGC, the binding signal is 9.38 upbm affinity estimate (log intensity, higher = more binding, comparable within an allelic series).

Turning to GAAAGACC, the binding signal was 9.45 upbm affinity estimate (log intensity, higher = more binding, comparable within an allelic series).

Regarding CGACGGAA, the binding signal was 9.34 upbm affinity estimate (log intensity, higher = more binding, comparable within an allelic series).

As for GAACAGCC, the binding signal is 9.53 upbm affinity estimate (log intensity, higher = more binding, comparable within an allelic series).
